For 40 compounds, growth results are on record in PubChem BioAssay (NCI).

The panel holds about 83,000 compounds, 20% with a hit somewhere; the sample as a whole holds those more often.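 48-hour exposure, single concentration, 96-well plates; percent growth endpoint where 0 means no net growth. Active: below 10.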 Values without a mark were called inactive. Calls of active or inactive are those of the source.

This assay relates to M14 melanoma. Put plainly: NCI-60 one-dose screen, 48 h (100 = growth as untreated, 0 = no growth, -100 = all killed). Particulars: 10 µM unless noted. As for the experimental part:
Growth inhibition of the M14 human tumor cell line is measured as a screen for anti-cancer activity. Cells are grown in 96 well plates and exposed to the test compound for 48 hours. Compounds are tested at a single concentration, which is 10^-5 M for most compounds. The reported endpoint is percent growth (GI% or GIPRCNT), where numbers from 0 - 100% represent growth inhibition, and numbers from -100% - 0 represent cell death. For example, a value of 40 represents 60% growth inhibition. A value of 0 means no net growth occurred over the course of the experiment. A value of -40 indicates 40% of cells at the beginning of the experiment died by the end of the experiment. A value of -100 means all cells are dead at the end of the experiment.
NCI-60 Human Tumor Cell Lines Screen was performed using the standard one-dose NCI protocol, which is described in more detail at https://dtp.cancer.gov/discovery_development/nci-60/default.htm.
Compounds with GIPRCNT values below 10 were considered active. Activity score was based on GIPRCNT using the following formula: […]
Score is 0 for GIPRCNT values of 100 or above, 50 for GIPRCNT values of 0, and 100 for GIPRCNT values of -100.
`Oc1ccc(-c2nc3ccc4[nH]ncc4c3c3c2CCCC3)c(F)c1`: the growth was 16.7%.
The same measure for `CC[C@@H](C(=O)[C@@H](C)[C@@H](O)[C@H](C)[C@@H]1O[C@@H]([C@@H](CC)C(=O)ONC(=O)c2ccccc2O)CC[C@@H]1C)C1O[C@]2(C=CC(=O)[C@]3(CC[C@@](C)([C@H]4CC[C@](O)(CC)[C@H](C)O4)O3)O2)[C@H](C)C[C@@H]1C` (stereo not given in full): 63.6%.
`CC(=O)N1N=C(c2ccc(Nc3nc(Nc4ccc(F)cc4)nc(Nc4ccc(F)cc4)n3)cc2)CC1c1ccc(N(C)C)cc1` (stereo not given): the growth was 40.2%.
The same measure for `O=C(Nc1cc(Cl)ccc1O)c1ccccc1Nc1ccnc(C(F)(F)F)c1`: 36%; for `Cc1cccc(NC(=O)Cn2cc(CN3CCN(c4ccnc5cc(Cl)ccc45)CC3)nn2)c1`: 92.5%; for `COc1ccc2c(c1)CC[C@@H]1[C@@H]2CC[C@]2(C)C3C(=CC(COC(C)=O)C4C(=O)N(c5ccc(Cl)cc5)C(=O)C43)C[C@@H]12` (stereo not given in full): 98.8%.
The same measure for `COc1ccc(-c2nc3ccc(C)cc3c3c2c(=O)n(C)c(=O)n3C)cc1OC`: 109%.
Consider `CC(C)C1C2=C(NCCN1C(=O)c1ccncc1)C(C)(C)N(Cc1ccccc1)C2=O` (stereo not given), for which the growth is 101%.
As for `OC1(c2ccccc2)c2ccccc2N(c2ccccc2)c2ccc(Cl)cc21` (stereo not given), the growth was -79.5% (active).
As to `O=c1oc2c(cnc3ccccc32)cc1-c1cccc(Cl)c1`, the growth was 112%.
The same measure for `O=c1cc(CNc2cc(F)cc(F)c2)c2ccc(I)cc2[nH]1`: 20%.
`O=C(O)CCCCCCCCCCN1C(=O)/C(=C2/C(=O)N(CC(=O)O)c3ccc(Br)cc32)SC1=S`: the growth is 96.3%.
In the case of `O=C(/C=C/c1ccccc1)N(C1CCCCC1)C1CCCCC1`, the growth is 87.6%.
Regarding `Clc1ccc(-c2cc(-c3ccccc3)nc(N3CCN(CCCNc4ccnc5cc(Cl)ccc45)CC3)n2)cc1`, the growth was -51.8% (active).
For the compound `Brc1ccc(Nc2nc(Nc3cnc4ccccc4c3)c3[nH]cnc3n2)cc1`, the growth is 84.8%.
As to `Cc1cc(C(=O)CCCC(=O)c2cc(C)c(O)c(C)c2)cc(C)c1O`, the growth is 98.6%.
On to `CC(C)=CC(=O)N[C@H]1CC[C@]2(C)C3CC[C@]4(C)C(C(C)N(C)C)=CCC4C3CCC2[C@H]1O` (stereo not given in full), for which the growth was -56.3% (active).
Turning to `COc1ccc(C(=O)C/C(=C\c2ccc(O)c(OC)c2)C(=O)NN)cc1`, the growth was 91.5%.
For `O=C(/C=C/C12c3ccccc3C(c3ccccc31)C1C(=O)NC(=O)C12)c1ccc(I)cc1` (stereo not given), the growth was 74%.
Take `CCCCCc1ccc(S(=O)(=O)Nc2ccc3nc(N)oc3c2)cc1`: the growth was 73.1%.
With `C=C1C(=O)O[C@H]2[C@H]1CC/C(COC(=O)NCc1ccc(Cn3c(=O)sn(-c4ccccc4)c3=O)cc1)=C\CC[C@@]1(C)O[C@@H]21`, the growth was 14.4%.
For `COc1ccc(-c2cc(C(=O)N3N=C(c4ccc(N)cc4)CC3c3ccc(Cl)cc3)c3cc(OC)ccc3n2)cc1` (stereo not given), the growth is 5.95% (active).
Turning to `O=C(Nc1ccccc1O)c1ccc(CNc2ccnc(C(F)(F)F)c2)cc1`, the growth was 34%.
As to `c1ccc(Nc2nc3c(s2)CCc2c[nH]cc2-3)nc1`, the growth is 102%.
Take `O=C(O)CC(C(=O)O)/C(=C\c1ccccc1)c1ccccc1` (stereo not given): the growth is 121%.
Regarding `N=C(N)c1ccc(-c2ccc(-c3ccccc3)o2)o1`, the growth is 14.1%.
In the case of `C=CC(=O)Nc1cccc(Oc2nccc(Nc3nnc(-c4ccc(Br)cc4)s3)n2)c1`, the growth was 116%.
For the compound `COc1ccc(-c2cn(Cc3cc4ccccc4s3)nn2)cc1OCCN1CCCCC1`, the growth is -29.4% (active).
Turning to `O=S(=O)(Nc1cc(F)cc(F)c1)c1ccc(-c2cnc(C3CC3)o2)cc1`, the growth was 16.5%.
On to `COc1ccc(/C=C/C(c2cc(OC)c(OC)c(OC)c2)n2cncn2)cc1O` (stereo not given), for which the growth is -12.3% (active).
In the case of `COc1cc2c3c(c4c5ccccc5[nH]c4c2c(OC)c1OC)C(=O)N(CCN1CCCCC1)C3=O` it was 12.3%.
The same measure for `C=CC(CC(c1ccccc1)(c1ccccc1)c1ccccc1)N(CC)CC` (stereo not given): 30.1%; for `O=[N+]([O-])c1ccccc1Nc1ccc2ccccc2c1`: 91.3%; for `ClCCn1cnc2c(SCc3ccccc3)ncnc21`: 71.7%.
As to `CNC(=O)NCC1OC(n2cnc3c(NC(=O)Nc4ccccc4)ncnc32)C2OC(=O)CC12` (stereo not given), the growth is 105%.
In the case of `CN(C)CCC(=O)C1CC1` it was 104%.
As for `Oc1c(I)cc(I)cc1CN(Cc1ccccn1)Cc1ccccn1`, the growth is -16.6% (active).
For the compound `Cc1ccc(S(=O)(=O)c2nc(-c3ccccc3)oc2SCC(N)=O)cc1`, the growth was 97.1%.
With `O=C1C=C(SCCO)C(=O)c2ccccc21`, the growth is -86.5% (active).
The same measure for `C#CCOc1ccc2nc(CCl)c(Cl)c(Nc3cccc(C(F)(F)F)c3)c2c1`: 81.4%.
